# Source: PubChem BioAssay (EPA / NIEHS)
# Active and inactive are the calls of the source. How the source made its calls: active means hit-call score of the fitted dose curve at least 0.9, where 1 is the maximum; inactive means score below 0.9.
# Read-out: ABC Transporter (ABCC3), ABCC3 (gene 8714)
# Assay: LTEA_HepaRG_ABCC3: Life Technologies and Expression Analysis (LTEA) Assay for ABC Transporter (ABCC3) using HepaRG (AID 2283462)
# Settings: mRNA level, 48 h; actives raise or lower the signal
# Description: LTEA_HepaRG is a cell based, multiplexed-readout assay that uses HepaRG, a human liver cell line, with measurements taken at 48 hours after chemical dosing on a 96-well plate.LTEA_HepaRG_ABCC3 is one of 102 assay component(s) measured in the LTEA HepaRG cell culture assay. It is a marker of NR mediated transport.Data from the assay component LTEA_HepaRG_ABCC3 was analyzed into 1 endpoint. This assay endpoint, LTEA_HepaRG_ABCC3, was analyzed with bidirectional fitting relative to DMSO as the negative control and baseline of activity. Using a type of inducible reporter, measures of mRNA induction for gain or loss-of-signal activity can be used to understand regulation of transcription factor activity. To generalize the intended target to other relatable targets, this assay endpoint is annotated to the transporter intended target family, where the subfamily is ABC transporter.
# A total of 1060 chemcials from the ToxCast library were tested in eight-point concentration-response experiments. Cell culture and cytotoxicity assays were conducted at Thermo Fisher Scientific's Custom Services facility (Madison, WI). A single lot of human HepaRG cells (Thermo Fisher Scientific, Frederick, MD) was used for the cell culture experiments. 96-well format collagen type I coated plates of human HepaRG cells were prepared using established methods. Briefly, cryopreserved HepaRG cells were thawed, plated at a density of approximately 100,000 cells/well in HepaRG Thaw, Plate, and General Purpose media (HPRG770, Thermo Fisher Scientific), and incubated for 48 hours. 0.5% DMSO was selected as vehicle control to balance the requisite need of DMSO in HepaRG cultures to maintain differentiation (for example, baseline metabolism, proportions of hepatocytes vs. cholangiocytes), while enabling further hepatic receptor pathway activation (for example, PXR and CAR) in response to chemical exposure. 48 hours after plating, the culture medium was replaced with HepaRG Serum-Free Incudtion Media. Cells were exposed to each test chemical in duplicate and maintained in CO2 incubators for another 48 hours. Chemical plates were thawed to room temperature and 200x concentrations of treatment groups were prepared. 8-point conentration-reponse curves were made with the highest exposure at 100 uM, followed by half-log dilutions, all in 0.5% DMSO. Each test plate contained variouse controls, induction positive controls (1mM phenobarbital), cytotoxicity positive controls ([…] aflatoxin B1), vehicle controls (0.5% DMSO), and total lysis controls (0.5% DMSO). Cell morphology images were taken using an Essen IncuCyte FLR automated microscope, with six 96-well plates imaged in about 24 minutes. Images were captured and exported and JPEG files. Spent culture media was transfered to black-well plates for the LDH assay, and remaining media was sorted at -80 C for later use. Cells were treated with RLT buffer and frozen until shipped for gene expression analysis. Total RNA was isolated from the cell suspension in 75 uL of Buffer RLT (Qiagen, Germantown, MD 20874) by Quintiles/Expression Analysis (Durham, NC) using a custom isolation procedure. Total RNA from each plate well was transferred to a preamplification plate. Fluidigm's 96.96 Dynamic ArrayTM (Fluidigm, Amsterdam, the Netherlands) technology was used for gene expression analyses by quantitative reverse transcription polymerase chain reaction (qRT-PCR, performed by Quintiles/Expression Analysis, Durham, NC)89. Standard TaqManTM Assays (Applied Biosystems/ThermoFisher Scientific, Foster City, CA) were used to assess the expression of 93 genes selected based on their selectivity and sensitivity to important hepatic receptors known to be modulated by environmental chemicals; importance in human hepatocyte functionality; and hepatotoxicity. […]
SMILES,outcome,AC50
CC(CO)OC(C)CO (stereo not given) (tested in a mixture with another compound),inactive,
CCOC(=O)CCC(=O)OCC,inactive,
COc1cc(S(=O)(=O)O)c(C)cc1N=Nc1c(O)ccc2cc(S(=O)(=O)O)ccc12,inactive,
CCCCOC(=O)CCCCCCCCC(=O)OCCCC,inactive,
CCNc1cccc(C)c1,inactive,
O=C(N[C@@H](Cc1ccccc1)[C@@H](O)C(=O)N1C[C@@H](O)[C@@H](O)C1)c1cc2cc(Cl)ccc2[nH]1,inactive,
COC(=O)c1ccc(O)cc1,inactive,
O=[N+]([O-])C(CO)(CO)CO,inactive,
CC1(C)NC(=O)NC1=O,inactive,
CCCCCCCCCCCC(=O)OC,inactive,
Nc1ccccc1N,,71.9 µM (active)
O=C(OCCCCCOC(=O)c1ccccc1)c1ccccc1,,12.7 µM (active)
Nc1ccc(S(=O)(=O)c2ccc(N)cc2)cc1,inactive,
NC(=O)Cn1c(=O)cc(CCN2CCN(c3nccc4sccc34)CC2)c2ccc(F)cc21,,78.1 µM (active)
CCCCc1ccc2c(n1)[C@@H](c1ccc(OC)cc1C[C@H](C)C(=O)O)[C@H](C(=O)O)[C@H]2c1ccc2c(c1)OCO2,inactive,
Cc1ccccc1Cl,inactive,
CC1(C)CC(N=C=O)CC(C)(CN=C=O)C1 (stereo not given),inactive,
OC[C@@H](O)[C@@H](O)[C@H](O)[C@H](O)CO,inactive,
CC=Cc1ccc(O)c(OC)c1,inactive,
CCCCCCCCCCCCCCCC,inactive,

SMILES,outcome,AC50
CNCc1cc(F)ccc1Oc1ccc(Cl)c(Cl)c1,inactive,
O=c1[nH]cc(F)c(=O)[nH]1,inactive,
COc1ccc2c(c1)c(CC(=O)O)c(C)n2C(=O)c1ccc(Cl)cc1,inactive,
C[Si]1(C)O[Si](C)(C)O[Si](C)(C)O[Si](C)(C)O1,inactive,
Cc1oc(-c2ccccc2)nc1CCOc1cccc2c1ccn2CCC(=O)O,inactive,
Cc1cc(=O)[nH]c(=S)[nH]1,inactive,
Oc1ccc2ccccc2c1N=Nc1ccccc1,inactive,
C=CCc1ccc(O)c(OC)c1,inactive,
CC(C)c1ccc(C(=O)N=C(N)N)cc1S(C)(=O)=O,inactive,
CCc1c(C(=O)NN2CCCCC2)nn(-c2ccc(Cl)cc2Cl)c1-c1ccc(Br)cc1,inactive,
CCCCCCCCCCCCCCCCCC(=O)O,inactive,
Cc1ccc(C)c(C)c1,inactive,
NCCO,inactive,
NS(=O)(=O)c1cc2c(cc1Cl)NCNS2(=O)=O,inactive,
c1cc(-c2ccncc2)ccn1,inactive,
Cc1ccc(N(C)C)cc1,inactive,
COCCOCCOC,inactive,
C1CCC(SSC2CCCCC2)CC1,inactive,
CCCCCC(=O)O,inactive,
CC(=O)C(C)=CC1C(C)=CCCC1(C)C (stereo not given),inactive,
